# From PubChem BioAssay
# AmpC no deterg – blocks E. coli AmpC beta-lactamase in detergent-free assay. P00811. AmpC nitrocefin hydrolysis, absorbance 480 nm, 0.0001% Triton. Potency, µM (doses to about 57.1 µM), inactives show at the top dose activity change, negative = inhibition, actives largely listed as inhibitors. actives 0.52% (n = 330,000). AID 485341;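 note: potency is the fitted concentration of half-maximal effect; plate controls were no compound for no effect and no enzyme for full effect; nearly all actives have a fitted effect of over 20% in size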
# Target sequence (P00811 whole entry, looked up): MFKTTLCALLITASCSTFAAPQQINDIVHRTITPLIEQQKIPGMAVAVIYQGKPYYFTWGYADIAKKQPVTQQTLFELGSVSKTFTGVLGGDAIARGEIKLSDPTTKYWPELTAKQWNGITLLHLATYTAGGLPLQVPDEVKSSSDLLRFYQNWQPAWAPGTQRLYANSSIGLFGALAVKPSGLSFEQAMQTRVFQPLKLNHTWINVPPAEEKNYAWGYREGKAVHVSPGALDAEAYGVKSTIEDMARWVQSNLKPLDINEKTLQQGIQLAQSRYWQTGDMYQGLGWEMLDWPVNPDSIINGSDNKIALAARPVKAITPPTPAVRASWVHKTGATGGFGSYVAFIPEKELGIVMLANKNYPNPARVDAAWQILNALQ
#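 AmpC (5.3 nM in the dispensed reagent) in 20 mM phosphate pH 7.0 with 0.01% (detergent screen) or 0.0001% Triton X-100 was preincubated with compounds for 15 min at room temperature. Nitrocefin was then added from an 800 uM solution, and hydrolysis was followed at 480 nm.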
# AmpC detergent – AmpC beta-lactamase inhibition with detergent present. P00811. AmpC hydrolysis of nitrocefin, absorbance 480 nm, 0.01% Triton. Potency, µM (highest dose often 114 µM), inactives show at the highest dose activity change, negative = inhibition, usual class: inhibitors. actives 0.041% (n = 370,000). AID 485294;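 note: potency is the fitted concentration of half-maximal effect; 0% = no-compound wells and -100% = no-enzyme wells; nearly all actives have a fitted effect of over 25% in size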
#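 AmpC (5.3 nM in the dispensed reagent) in 20 mM phosphate pH 7.0 with 0.01% (detergent screen) or 0.0001% Triton X-100 was preincubated with compounds for 15 min at room temperature. Nitrocefin was then added from an 800 uM solution, and hydrolysis was followed at 480 nm.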
# FMDV inh – foot and mouth disease virus antiviral activity. FMDV antiviral cell-based qHTS. Potency, µM (titrated, usually from 57.9 µM), for inactives: at the top dose activity change, negative = inhibition, actives largely listed as inhibitors. actives 1.2% (n = 410,000); calls by dose curve; tested in HEK293T cells; note: read-out not given here; potency is the fitted concentration of half-maximal effect; nearly all actives have a fitted effect of over 45% in size
# HCV inhibitor – blocks hepatitis C virus; Huh7.5.1 HCVcc-Cre infection, luciferase reporter, 44 h; AID 651820; actives 3.4% (n = 340,000); Potency, µM (titrated, usually from 41.8 µM), without a hit: at the highest dose activity change, negative = inhibition, usual class: inhibitors; note: potency is the fitted concentration of half-maximal effect
#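 1,000 cells/well; 4 h culture; + compound; + HCVcc-Cre (~0.5 moi); 44 h; luciferase substrate, RT 15 min; read 15 sec.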
# HCMV antiviral – inhibitors of human cytomegalovirus | activity change, negative = inhibition, % at 57.5 µM | AID 1259415 | actives 4.5% (n = 410,000) | HFF cells, HCMV-luciferase reporter, 72 h; active compounds read low; in the data active = activity change below about -60%; inconclusive = no clear call, values can overlap the other calls; inactive = above about -39%
#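 HFF cells seeded 16 h at 37C, treated with compounds, infected with luciferase-reporter HCMV at MOI 1 PFU/cell; luciferase read at 72 h post infection, normalized to buffer-only and Salinomycin controls.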
# An asterisk follows results filed as active; ? = inconclusive; / = no result given; [ ] = dose if it differs, or a comment. A selection: hits, their analogues and other compounds. The true share with any hit is near 7.3%. Unless noted, calls come from the whole dose curve; as a rule, active = well fitted curve in the direction sought with a large enough effect; inconclusive = small, poorly fitted or top-dose-only effect, or another doubt; inactive = no such curve, though single readings can be large; an effect the other way counts as inactive or inconclusive. Unless noted, % is set by controls: 0 for no effect and ±100 for the full control effect.
SMILES,AmpC no deterg,AmpC detergent,FMDV inh,HCV inhibitor,HCMV antiviral
CCOC(=O)C1CCCN(S(=O)(=O)NC[C@H]2O[C@@H](n3cnc4c(N)ncnc43)[C@H](O)[C@@H]2O)C1 (stereo not given in full),-13%,/,-7%,5%,8
CC[C@]12c3[nH]c4ccccc4c3CCN1C(=O)C(CC(=O)NCC13CC4CC(CC(C4)C1)C3)C[C@@H]2C(=O)N1CCN(C(=O)C2CC2)CC1 (stereo not given in full),7%,/,?,22µM*,-16
COc1cc(/C=C/c2ccc3cccc(O)c3n2)cc(OC)c1OC,18%,-7%,1%,?,-94*
FC(F)(F)c1cc(-c2ccccc2)nc(-n2cc(Cl)cn2)n1,-3%,?,?,?,-60*
CN1CCc2c(sc(NC(=O)C3CCCCC3)c2C(N)=O)C1,-26%,-15%,5%,6%,35
COC(=O)c1ccc(CSc2nnc(-c3c[nH]c4ccccc34)n2-c2ccccc2)cc1,-32%,12%,-21%,22µM*,-31
CC(=O)Nc1ccc(S(=O)(=O)N2CCN(CCN3CCOCC3)CC2)cc1Cl,-1%,-1%,4%,15%,22
O=[N+]([O-])c1cccnc1N1CCC(c2cc(-c3cccc(C(F)(F)F)c3)n[nH]2)CC1,4%,-7%,-6%,?,-30
O=C(Nc1ccccc1C(F)(F)F)c1ccc2oc(=O)c(S(=O)(=O)c3ccc(F)cc3)cc2c1,/,-2%,28µM*,/,-2
O=C(Cc1cccc(NC(=O)C2CCCN(C(=O)C3CCC3)C2)c1)Nc1ccc(C(=O)N2CCCCC2)cc1 (stereo not given),/,/,8%,15%,0
COc1ccc(-c2csc(NC(=O)c3c(OC)cccc3OC)n2)cc1,15%,-1%,0%,?,-16
O=C(CCl)N(Cc1cc(=O)[nH]c2ccccc12)c1ccccc1,-12%,-7%,14µM*,?,-100*
Cc1cc(OCc2cc(C(=O)NC(C)c3c(C)nn(C)c3C)no2)cc(C)c1Cl (stereo not given),177%,?,-1%,11µM*,?
C[C@@H]1CN(Cc2ccc3c(c2)CN(Cc2cccc4c2OCO4)CCO3)C[C@H](C)O1,/,/,-4%,/,/
CC1CN(Cc2cccn2-c2ncccn2)Cc2cc(Cl)ccc2O1 (stereo not given),/,/,-14%,/,/
COc1cccc(NC(=O)N2CCc3nc(Nc4cc(Cl)cc(Cl)c4)ncc3C2)c1,/,/,-23%,/,-67*
O=C(Nc1ccncc1)c1ccc(Cl)c(S(=O)(=O)N2CCCC2)c1,-26%,-10%,-9%,?,-71*
CN(CCO)C(=O)c1cn(C2CCCN(Cc3cc4ccccc4s3)C2)nn1 (stereo not given),/,/,-23%,/,/
CCNC(=S)N/N=C/c1ccco1,-11%,?,8%,0%,0
CC(C)(C)OC(=O)C[C@H]1C/C=C\C[C@H](CC(=O)NCCO)C(=O)N2CCC[C@@H]2COC1=O,9%,/,-2%,17%,-60*
COc1cc(/C=C2\CCC/C(=C\c3ccc(O)c(OC)c3)C2=O)ccc1O,-11%,?,?,13µM*,-101*
CCCC(=O)OCCNc1cc(SCCC(=O)OC)c2nonc2c1[N+](=O)[O-],17%,-1%,-14%,28%,12
CC(C)N1CCC(N2CCN(Cc3ccc(-c4ccc(Cl)cc4)o3)CC2CCO)CC1 (stereo not given),44%,4%,-15%,4µM*,29
Cc1cc2cc(C)c3nnc(SCc4ccccn4)n3c2cc1C,-13%,-12%,-35%,?,-65*
NS(=O)(=O)c1ccc(NC(=O)CN2CCN(S(=O)(=O)/C=C/c3ccccc3)CC2)cc1,-26%,-14%,-2%,-13%,-100*
SMILES,AmpC no deterg,AmpC detergent,FMDV inh,HCV inhibitor,HCMV antiviral
Cc1ccc(S(=O)(=O)N2C[C@H]3N(C(=O)OC(C)C)N(C(=O)OC(C)C)C[C@H](OC(=O)NCc4ccco4)[C@@]3(O)C2)cc1,/,/,-12%,/,-10
COc1ccccc1C1c2ccc3ccccc3c2Oc2ncn(CCN(C)C)c(=N)c21 (stereo not given),187%,5%,-31%,13µM*,-101*
CC(C)NC(=O)C1CCC(Cn2c(=O)c3sccc3n(CC(=O)NCc3ccccc3)c2=O)CC1 (stereo not given),/,-1%,-3%,/,20
COc1cccc(OCCCCn2c(-c3ccc(Cl)cc3)nc3ccccc3c2=O)c1,/,-11%,0%,/,16
Cc1ccc2c(CN3CCCCC3)cc(=O)oc2c1,-14%,-5%,21%,2%,-77*
COC(=O)c1ccc(C2c3[nH]c4ccccc4c3C[C@H]3C(=O)N(C4CCN(Cc5ccccc5)CC4)CC(=O)N23)cc1 (stereo not given in full),133%,-1%,0%,10µM*,-1
CCCc1cc(C(=O)Nc2cccc(Cl)c2C)no1,-20%,?,24%,0%,-17
CC(=O)N1CCN(c2ccc(Oc3ccc([N+](=O)[O-])c(C(F)(F)F)c3)cc2)CC1,170%,-13%,?,11µM*,/
COc1ccccc1CCC(=O)OCC(=O)c1c(N)n(CC(C)C)c(=O)n(C)c1=O,22%,1%,?,-14%,-3
Cc1snnc1C(=O)NC(=S)Nc1ccccc1,-17%,-4%,-14%,12%,39
C1=NCCc2c1[nH]c1ccccc21,/,/,-2%,6%,-95*
O=C(CNC(c1ccccc1)c1ccccc1)Nc1ccccc1F,-19%,-4%,-10%,-12%,-25
O=c1[nH]cc(C=NNc2ccccc2)c(=O)[nH]1,/,/,7%,/,-29
Cc1nn(CC(=O)N2CCC(N3CCCCC3)CC2)c(=O)c2c1sc1ccccc12,1%,-8%,-5%,1%,-28
Clc1ccc2nc3ccccn3c2c1,-1%,?,24%,10µM*,8
OCCC1CN(Cc2cnc(-c3ccccc3)s2)CCN1C1CCCC1 (stereo not given),5%,7%,-27%,?,-66*
C=CCN(c1ccccc1)S(=O)(=O)c1cccc(C(=O)N2CC(C)CC(C)C2)c1 (stereo not given),101%,-13%,-14%,7.1µM*,-85*
O=C(Nc1ccccc1)c1cc2ccccc2c(=O)s1,-19%,89µM*,38%,?,5
COc1cccc(C(O)c2nc(-c3ccccc3)cs2)c1 (stereo not given),/,/,-1%,/,-39
Cc1cc(-n2c(C)cc(C(=O)CSc3nncn3C(C)C)c2C)no1,10%,-17%,9%,6%,-97*
CCCOc1ccc(C(=O)N2CC3(CC(c4cccc(NC(=O)[C@@H]5CCC(=O)N5)c4)=NO3)C[C@H]2C(=O)NC2(C(N)=O)CC2)cc1 (stereo not given in full),138%,-1%,-15%,2%,-64*
O=C(NC12CC3CC(CC(C3)C1)C2)c1ccc(COc2ccc(Cl)cc2[N+](=O)[O-])o1,-4%,-7%,?,8.9µM*,/
CCOc1ccc(C(C)NC(=S)NCc2ccc(Cl)cc2)cc1 (stereo not given),-22%[2.29 µM],-2%,3%,?,-74*
